This is an account of results in PubChem BioAssay AID1159583 (ICCB-Longwood Screening Facility, Harvard Medical School, 2016).

Values joined by “and” are separate entries in the source; they are usually repeats but may differ in a detail not shown here. Identical values can stand only once. Screen size: about 300,000 compounds; about 310 (0.1%) were called active. No stated cut-off is given here; in the data, active means fluorescence inhibition mostly above about 23% (no sharp cut-off); inactive means mostly below about 17%. The list comes from a sample in which actives are over-represented; it also holds similar structures and randomly drawn compounds.

The nature of the experiment: hypoxia reporter signal reduction in M. tuberculosis – fluorescence, absorbance growth readout, primary screen (AID 1159583). The note with it: M. tuberculosis hypoxia-regulated fluorescent reporter, stronger effect = higher value, concentration not given here; growth inhibition: measured here: M. tuberculosis growth (absorbance).
In the case of `COc1ccc(NC(=O)COC(=O)CON=C(C)c2ccc3c(c2)OCO3)cc1S(N)(=O)=O`, the fluorescence inhibition was -7.57% (inactive) and the growth inhibition was -2.6%.

As for `COc1ccc(C=NNc2nc3ccccc3[nH]2)c(OC)c1OC`, the fluorescence inhibition is 1.22% (inactive) and the growth inhibition was -0.982%.

Regarding `CC1CN=C(Nc2ccccc2)N1CCCC1CCCCC1` (stereo not given), the fluorescence inhibition is 7.1% (inactive) and the growth inhibition was found to be 4.93%.

Regarding `CCC(=NNC(=O)CSCc1ccccc1Br)c1ccc2c(c1)OCCO2`, the fluorescence inhibition is 0.753% (inactive) and the growth inhibition was 1.89%.

Consider `COc1ccc(C2CC(=O)C=C(c3ccc(Cl)cc3C)C2)cc1` (stereo not given), for which the fluorescence inhibition is 14.8% (inactive) and the growth inhibition was found to be 2.62%.

For the molecule `COc1ccc(C2CC(=O)C=C(c3ccc(OC(F)(F)F)cc3)C2)cc1OC` (stereo not given), the fluorescence inhibition was -7.53% (inactive) and the growth inhibition worked out at 0.871%.

Consider `Cc1ccc(C=NNC(=O)Nc2ccccc2)o1`, for which the fluorescence inhibition was 14.8% (inactive) and the growth inhibition was found to be 5.33%.

On to `O=C(NC1CCCCC1)C1CC=CC2CCN(C3CCCCC3)C(=O)C21` (stereo not given), for which the fluorescence inhibition is 8% (inactive) and the growth inhibition was found to be 14.6%.

On to `COC(=O)C1=C(C)N(Cc2ccccc2)C(=NCc2ccco2)NC1c1cccc(F)c1` (stereo not given), for which the fluorescence inhibition was -3.36% (inactive) and the growth inhibition amounted to 4.01%.

Consider `COCCCN1C(=O)C(=O)C(=C(O)c2ccc(C)cc2)C1c1ccccc1` (stereo not given), for which the fluorescence inhibition was -3.99% (inactive) and the growth inhibition turned out to be -0.925%.

In the case of `O=C(Cc1n[nH]c(=O)[nH]c1=O)NN=CCCc1ccccc1`, the fluorescence inhibition is 11.1% (inactive) and the growth inhibition amounted to 4.96%.

With `CCOc1ccc(-c2nnc3ccc(SC)nn23)cc1`, the fluorescence inhibition was 4.55% (inactive) and the growth inhibition was 1.4%.

As for `Cc1cc(C(=O)NN=Cc2ccc(-c3ccc([N+](=O)[O-])cc3C)o2)n[nH]1`, the fluorescence inhibition was 5.18% (inactive) and the growth inhibition was 1.96%.

As to `CCN1CC2C3C(=O)N(Cc4ccccc4)C(=O)C3[C@](CC)(C1=O)N2C(=O)c1ccc(Br)cc1` (stereo not given in full), the fluorescence inhibition was 6.17% (inactive) and the growth inhibition was 7.16%.

`CC(=NNC(=O)c1cc(-c2cccnc2)nc2ccccc12)c1ccc(O)cc1O`: the fluorescence inhibition is 2.22% (inactive) and the growth inhibition is 2.87%.

Regarding `C[C@@]12CCC=CC1C(c1ccc(C(F)(F)F)cc1)N(Cc1ccccc1)C2=O` (stereo not given in full), the fluorescence inhibition was 11.1% (inactive) and the growth inhibition turned out to be 10.9%.

For `COc1ccc(C(=O)NN=Cc2ccc(OC(=O)c3cccc4ccccc34)c([N+](=O)[O-])c2)cc1`, the fluorescence inhibition was 8.45% (inactive) and the growth inhibition is 6.08%.

For the molecule `CCn1c(SCC(=O)NN=C(C)c2ccco2)nnc1-c1ccccc1`, the fluorescence inhibition is -6.87% (inactive) and the growth inhibition stood at -5.95%.

Turning to `C=CCNC(=S)N=c1sccn1C`, the fluorescence inhibition is 6.54% (inactive) and the growth inhibition is -7.89%.

`CC(C)(C)OC(=O)CC1CC=CCC(CC(=O)NC(CO)Cc2ccccc2)C(=O)NC(C(C)(C)C)COC1=O` (stereo not given): the fluorescence inhibition was 0.171% (inactive) and 3.19% (inactive); the growth inhibition was 4.91% and 7.16%.

In the case of `COc1ccc(Cl)cc1NC(=O)CC(C)=NNC(=O)COc1ccc(C)cc1`, the fluorescence inhibition was 13.3% (inactive) and the growth inhibition was found to be 3.14%.

Turning to `CCN1C(=O)C2C(c3ccc(-c4cccc(Cl)c4)cc3)N[C@@](C)(C(=O)OC)C2C1=O` (stereo not given in full), the fluorescence inhibition was 8.93% (inactive) and the growth inhibition turned out to be 17.5%.

`COc1ccc(-c2sc3ccccc3c2C=Cc2ccc(OC)c(OC)c2)cc1`: the fluorescence inhibition is 17.3% (inactive) and the growth inhibition was 10%.

`CC(Oc1ccccc1[N+](=O)[O-])C(=O)NN=Cc1ccoc1` (stereo not given): the fluorescence inhibition is -0.473% (inactive) and the growth inhibition came to 0.98%.

Consider `O=C(Cc1cc(=O)[nH][nH]1)NN=Cc1ccccc1Cl`, for which the fluorescence inhibition was -6.7% (inactive) and the growth inhibition amounted to 3.17%.

On to `O=C(NN=Cc1c[nH]c2ccccc12)c1[nH]c2ccc(Br)cc2c1-c1ccccc1`, for which the fluorescence inhibition was 4.24% (inactive) and the growth inhibition came out at -6.01%.

On to `CC(=O)Nc1ccc(S(=O)(=O)NN=Cc2ccc(C)o2)cc1`, for which the fluorescence inhibition was 7% (inactive) and the growth inhibition stood at -2.42%.

In the case of `Cc1ccc(S(=O)(=O)N(C)CC(=O)NN=Cc2ccc(C)o2)cc1`, the fluorescence inhibition is -4.3% (inactive) and the growth inhibition came to 1.08%.

In the case of `Cc1cccc(C=NNC(=O)CN2CCCCCCC2)c1`, the fluorescence inhibition is 2.65% (inactive) and the growth inhibition is 8.69%.

`C=CCc1cccc(C=Nc2nc3ccccc3n2CC)c1O`: the fluorescence inhibition was 7.78% (inactive) and the growth inhibition is 3.33%.

Take `Oc1cccc(C=NNc2ncnc3c2ncn3Cc2ccccc2)c1`: the fluorescence inhibition was 12.7% (inactive) and the growth inhibition was found to be 4.03%.

`C/C(C=NNC(=O)Cc1cccs1)=C\c1ccco1`: the fluorescence inhibition is 8.51% (inactive) and the growth inhibition is 5.57%.

`CCCCCC=CC1=CC(=O)CC(c2ccc(Cl)cc2)C1` (stereo not given): the fluorescence inhibition is -0.281% (inactive) and the growth inhibition was 11.6%.

For `CCN1C(=O)C(CC(=O)Nc2ccccc2)SC1=Nc1ccccn1` (stereo not given), the fluorescence inhibition was 0.176% (inactive) and the growth inhibition was determined as 4.92%.

`COc1ccc(C=NN=C(N)c2nonc2N)cc1`: the fluorescence inhibition is 10.3% (inactive) and the growth inhibition was determined as 6.79%.

In the case of `O=C1CC2c3c(cccc3CN1Cc1ccc(F)cc1)CC(O)C2O` (stereo not given), the fluorescence inhibition was 13.8% (inactive) and the growth inhibition was 7.24%.

Consider `CC(=O)C=C(C)NC(Cc1c[nH]c2ccccc12)C(=O)O` (stereo not given), for which the fluorescence inhibition is -7.06% (inactive) and the growth inhibition turned out to be -3.51%.

As for `CC(C)(C)OC(=O)NC(Cc1ccccc1)C(=O)NC(CO)C(O)C1CC1C(=O)NC1CC1` (stereo not given), the fluorescence inhibition is 14.6% (inactive) and the growth inhibition is 4.91%.

`Cc1ccc(C=NNC(=O)CSc2nc3ccccc3n2C)s1`: the fluorescence inhibition is 13.6% (inactive) and the growth inhibition is 0.932%.

As to `CC(C)(O)C1C2OC(=O)C1[C@]1(O)CC3O[C@]34C(=O)OC2[C@]14C` (stereo not given in full) (tested in a mixture with another compound), the fluorescence inhibition was -0.0447% (inactive) and the growth inhibition came out at 5.86%.

In the case of `CCc1ccc(/C=C2\SC(N3CCOCC3)=NC2=O)cc1`, the fluorescence inhibition was -2.06% (inactive) and the growth inhibition came to 6.4%.

`Cc1ccc(S(=O)(=O)NN=Cc2ccc(OC3CSC3)cc2)cc1`: the fluorescence inhibition is -5.05% (inactive) and the growth inhibition is 2.12%.

In the case of `CCCC(=O)O[C@]1(C(=O)CCl)C(C)CC2C3CCC4=CC(=O)C=C[C@]4(C)[C@@]3(F)C(=O)C[C@@]21C` (stereo not given in full), the fluorescence inhibition is -12.7% (inactive) and the growth inhibition is 2.62%.

For the molecule `CC1(C)CC(=O)CC(=NNC(=O)C2CC2c2ccccc2)C1` (stereo not given), the fluorescence inhibition was -1.34% (inactive) and the growth inhibition is 15.1%.

`CC(Cc1ccccc1)=NNC(=O)CNC(=O)c1cccc(Br)c1`: the fluorescence inhibition was -10% (inactive) and the growth inhibition is -2.78%.
